# Screening results from PubChem BioAssay.
# Only some compounds are listed: those with a hit (about 2.3% of all), similar ones and a draw of the others.
# GSTO1 counter: counter-screen for RBBP9 inhibitors: inhibitors of human GSTO1; inhibition, % at 5.96 µM; P78417; 1.1% of 300,000 active; recombinant GSTO1, activity-based probe fluorescence polarization;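 active means inhibition above the campaign mean inhibition plus 3 SD, cut at about 35% in these data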;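 further: 0% = GSTO1-1 with DMSO and 100% = wells lacking GSTO1-1 enzyme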
# PME-1 inh: blocks human protein phosphatase methylesterase 1 | inhibition, % at 5.9 µM | AID 2130 | recombinant PME-1, FP-Rh probe fluorescence polarization | 0.53% of 320,000 active | Q9Y570;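 active means inhibition above the campaign mean of all compounds plus 3 SD, cut at about 26% in these data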;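 further: competitive labeling of PME-1 active site by serine hydrolase directed probe; 0% = PME-1 with DMSO and 100% = wells lacking PME-1 enzyme; inhibitors block probe labeling so polarization falls and inhibition rises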
# pPAFAH FP inh: inhibitors of human plasma PAF acetylhydrolase (pPAFAH) | inhibition, % at 3.39 µM | Q13093 | 1.5% of 330,000 active | recombinant pPAFAH, FP-rhodamine probe fluorescence polarization;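 active means inhibition above the mean inhibition across the screen plus 3 SD, cut at about 25% in these data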;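 further: inhibitors block binding of the rhodamine activity-based probe so polarization drops; 0% = enzyme with DMSO and 100% = wells lacking pPAFAH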
# Target sequence (Q13093 whole entry, looked up): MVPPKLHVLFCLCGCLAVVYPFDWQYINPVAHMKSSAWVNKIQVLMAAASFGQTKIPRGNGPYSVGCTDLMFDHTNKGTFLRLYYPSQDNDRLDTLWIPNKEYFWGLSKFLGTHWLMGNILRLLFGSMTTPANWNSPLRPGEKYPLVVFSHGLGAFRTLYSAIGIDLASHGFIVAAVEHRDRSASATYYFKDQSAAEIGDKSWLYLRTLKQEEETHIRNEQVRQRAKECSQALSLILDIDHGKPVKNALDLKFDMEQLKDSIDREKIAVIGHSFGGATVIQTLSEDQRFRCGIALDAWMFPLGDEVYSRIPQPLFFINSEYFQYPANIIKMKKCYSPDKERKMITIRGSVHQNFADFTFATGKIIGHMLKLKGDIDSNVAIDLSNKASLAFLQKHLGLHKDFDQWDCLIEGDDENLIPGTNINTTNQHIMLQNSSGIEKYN
# Fam108B counter: counter-screen for RBBP9 inhibitors: inhibitors of mouse Fam108B; recombinant Fam108B, FP-Rh probe fluorescence polarization; inhibition, % at 9.51 µM; 0.33% of 300,000 active;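 active means inhibition above the screen mean inhibition plus 3 SD, computed separately per campaign, cut at about 18% in these data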;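 further: inhibitors lower polarization as less probe binds the enzyme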
# PAD4 inh: inhibitors of human PAD4. inhibition, % at 6.36 µM. Q9UM07. 0.41% of 330,000 active. recombinant PAD4, RCA probe fluorescence polarization;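 active means percent inhibition above a cutoff equal to the mean of all tested compounds plus 3 SD, cut at about 15% in these data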;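 further: 0% = PAD4 with RCA probe and DMSO and 100% = probe without PAD4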
# GSTO1 confirm: confirmation of human GSTO1 inhibitors | 54% of 2,400 active | shares compounds with GSTO1 counter | inhibition, % at 5.96 µM | recombinant GSTO1, probe fluorescence polarization;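 active means inhibition above the primary screen's cutoff, its mean inhibition plus 3 SD, cut at about 35% in these data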;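 further: loss of polarization as inhibitors block binding of rhodamine sulfonate ester activity probe; 0% = GSTO1 with DMSO and 100% = wells lacking GSTO1 enzyme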
# GSTO1 ABPP inh: GSTO1 (human) inhibition by gel ABPP; shares compounds with GSTO1 counter; recombinant GSTO1, gel ABPP SE-Rh probe fluorescence; inhibition, % at 1 µM; 30% of 130 active; AID 463110;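 active means inhibition of the enzyme GSTO1 above about 75%, limit read from the data; inactive means inhibition below that limit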
# Numbers without * were called inactive; nt = not tested or not shown; ! = a repeat was not active.
SMILES,GSTO1 counter,PME-1 inh,pPAFAH FP inh,Fam108B counter,PAD4 inh,GSTO1 confirm,others
CCCc1nn2c(=O)cc(O)nc2s1,-1,0,-5,2,-1,nt,
Cc1ccc(NC2=C(N3CCCCC3)C(=O)c3ccccc3C2=O)cc1,65*,-3,-1,11,-3,46*,
COc1ccc(NC(=O)COC(=O)CCNC(=O)c2ccco2)cc1Cl,nt,nt,2,nt,0,nt,
O=C(CSc1ncn[nH]1)Nc1ccc(Cl)c(Cl)c1,52*,-1,-3,-5,2,34,
Cc1nc2cc(C(=O)OCC(=O)NC3CCS(=O)(=O)C3)ccc2n1-c1ccccc1 (stereo unspecified),4,-1,9,0,0,nt,
CCCCNC(=O)NC1(C(F)(F)F)Oc2ccccc2O1,55*,-2,5,-3,-4,4,
CCOc1ccc(S(=O)(=O)Nc2ccc(C(=O)NCC(C)(C)N3CCOCC3)cc2)cc1,6,-10,2,0,-5,nt,
Cc1ccc(NC(=O)COC(=O)C2CSC3(C)CCC(=O)N23)cc1S(=O)(=O)N1CCOCC1 (stereo unspecified),-7,5,0,1,-1,nt,
Cn1c(NC(=O)c2ccc(Cl)cc2)c(-c2ccccn2)c(=O)c2ccccc21,44*,0,-1,0,5,5,
CC(CCCN(C)C)C(Cc1ccccc1)c1ccccc1 (stereo unspecified),2,3,2,1,4,nt,
CC(C)(C)c1ccc(OCCCCCCN2CCNCC2)cc1,-6,-2,-5,-1,4,nt,
Nc1nccnc1C(=O)OCC(=O)NCCc1ccc(S(N)(=O)=O)cc1,3,-1,-1,-2,-1,nt,
Oc1ccc(O)c(-c2cnns2)c1,89*,1,4,2,0,-5,
O=C(c1ccc(Br)o1)N1CCN(c2ccc3nnc(-c4ccccc4)n3n2)CC1,40*,-3,1,-3,-2,0,
CCc1cc(C(=O)N=Nc2c(O)[nH]c3c(Br)cc(Br)cc23)c2ccccc2n1,75*,12,16,3,-12,20,
COc1ccc2c(c1OC)C(=O)OC2C1c2c(cc3c(c2OC)OCO3)CCN1C (stereo unspecified),14,-3,0,-5,0,nt,
O=C(c1ccc(CS(=O)c2ccc(F)cc2)o1)N1CCN(C2CCCCC2)CC1 (stereo unspecified),0,2,1,-1,-4,nt,
CCOC(=O)c1ccc(NC(=O)NCCc2cnc[nH]2)cc1,-6,2,6,1,-5,nt,
O=[N+]([O-])c1cc(C2Nc3cccc4cccc(c34)N2)ccc1Cl,10,18,0,1,3,nt,
COc1ccccc1N(O)C1CC(=O)N(c2ccc(F)cc2)C1=O (stereo unspecified),57*,-2,15,4,-20,3,
CCOC(=O)c1c(NC(=O)COC(=O)Cc2n[nH]c(=O)c3ccccc23)sc(C(=O)NC)c1C,nt,nt,-2,nt,2,nt,
CN(C1=C(N2CCCCC2)C(=O)c2ccccc2C1=O)c1ccccc1,50*,8,3,9,16*,8,
CC(=O)c1ccc(NC(=O)COC(=O)C2CC3C=CC2C3)cc1 (stereo unspecified),nt,nt,6,nt,-4,nt,
CCc1[nH]nc2c1C(c1ccc(C)o1)C(C#N)=C(N)O2 (stereo unspecified),12,-1,1,-1,-3,nt,
CC(Oc1ccccc1)C(=O)N=Nc1c(O)[nH]c2ccc([N+](=O)[O-])cc12 (stereo unspecified),61*,-6,1,-1,-13,74*,
SMILES,GSTO1 counter,PME-1 inh,pPAFAH FP inh,Fam108B counter,PAD4 inh,GSTO1 confirm,others
Cn1cc(CN2CCC(n3nccc3NC(=O)Cc3ccccc3)CC2)cn1,4,4,1,-1,9,nt,
CC(C)(C)N=C1SCC(C)(/C=N/O)S1 (stereo unspecified),42*,-15,-1,-3,1,9,
Cc1ccc(-n2nc(C)c3c2OC(N)=C(C#N)C3c2ccc(C)o2)cc1 (stereo unspecified),48*,4,6,3,-11,12,
Cc1cc([N+](=O)[O-])cc2c1NC(c1ccccn1)C1CC=CC21 (stereo unspecified),23,11,14,4,-2,nt,
CN(Cc1ccc(Cl)s1)C(=O)CCl,92*,-4,0,3,3,104*,GSTO1 ABPP inh=70
COc1ccc(-c2ccnc3nc(N4CCN(c5ccccc5)CC4)nn23)cc1,0,0,4,-3,-2,nt,
CCOc1ccc(/C=C2/Sc3ccc(C(=O)N4CCOCC4)cc3N(C)C2=O)cc1OC,-11,7,1,-3,3,nt,
O=C(Cc1cc(=O)[nH][nH]1)N/N=C/C(Cl)=C/c1ccccc1,54*,3,26*!,1,7,20,
O=C(N=Nc1c(O)[nH]c2ccc([N+](=O)[O-])cc12)c1ccccc1[N+](=O)[O-],43*,1,9,7,-17,46*,
Oc1ccccc1Cn1c(-c2ccccc2O)nc2ccccc21,3,-6,4,-11,0,nt,
COc1ccc(NC(=O)CN(C)C(=O)c2cc3c(s2)CCC3)cc1,59*,-1,23,-1,-4,17,
c1ccc(Nc2nc3ccccc3n3nnnc23)cc1,-2,11,6,1,6,nt,
CC(C)n1nc(C(=O)OCn2nnc3ccccc3c2=O)c2ccccc2c1=O,7,6,5,0,2,nt,
O=C(O)CCCC(=O)N1N=C(c2ccccc2)CC1c1cccs1 (stereo unspecified),3,-2,0,0,-2,nt,
Cn1c(=O)oc2cc(NC(=O)CCl)ccc21,76*,-4,0,-2,-4,87*,
COc1ccc2c(c1)CC/C(=C\Nc1ccc3c(c1)OCO3)C2=O,69*,32*,25*,12,4,62*,
CC(=O)c1ccc(Nc2c([N+](=O)[O-])ccc3nonc23)cc1,17,1,-1,-2,-1,nt,
O=C(O)Cc1c[nH]c2ccccc12,2,-6,2,-1,-2,nt,
COc1cc(-c2nnc(SCC(=O)c3ccc(C)cc3)o2)cc(OC)c1OC,38*,-1,-1,-4,2,27,
CC(/C=C1\SC(=S)N(NS(=O)(=O)c2ccc(C)cc2)C1=O)=C\c1ccccc1,48*,-13,14,0,-7,36*,
CCCCOc1ccc(-c2ncc(C(=O)O)c(C)n2)cc1,43*,-3,-1,-5,-1,5,
CO[C@H]1C=CO[C@@]2(C)Oc3c(C)c(O)c4c(O)c(c(C=NN5CCN(C)CC5)c(O)c4c3C2=O)NC(=O)C(C)=CC=C[C@H](C)[C@H](O)[C@@H](C)[C@@H](O)[C@@H](C)[C@H](OC(C)=O)[C@@H]1C,77*,1,31*,5,-5,70*,
